Test results as given in PubChem BioAssay (Tox21).
Results filed as inconclusive are left out. Calls of active or inactive are those of the source. Unless noted, calls follow the shape of the dose curve; as a rule, active = well fitted curve in the direction sought with a large enough effect in the repeat runs; inconclusive = weak or mixed curves; inactive = no such curve, though single readings can be large; an effect the other way counts as inactive or inconclusive.

Tests used:
[1] = qHTS assay to identify small molecule agonists of the vitamin D receptor (VDR) signaling pathway - cell viability counter screen (AID 743224); also: series mostly up to about 63 µM; % is scaled to controls: 0 for no effect and ±100 for the full control effect; nearly all actives have a fitted effect of over 50% in size
Summary of the method: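 Compounds were pin-transferred onto VDR-bla cells plated 4 h earlier; following 16 h incubation at 37C, cell viability was quantified by CellTiter-Glo luminescence after 30 min at room temperature.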

[2] = qHTS assay to identify small molecule antagonists of the vitamin D receptor (VDR) signaling pathway - cell viability counter screen (AID 743225); also: % is scaled to controls: 0 for no effect and ±100 for the full control effect; nearly all actives have a fitted effect of over 50% in size
Summary of the method: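 Luminescent cell viability (CellTiter-Glo) in VDR-bla HEK 293T cells after 16 h compound exposure at 37C in the presence of 3 nM final 1-alpha,25-dihydroxy vitamin D3.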

[3] = qHTS assay to identify small molecule agonists of the NFkB signaling pathway - cell viability counter screen (AID 1159515; calls by dose curve; also: series mostly up to about 61 µM; % is scaled to controls: 0 for no effect and ±100 for the full control effect; nearly all actives have a fitted effect of over 55% in size)
Summary of the method: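 Parallel cytotoxicity counter screen in ME-180 cells carrying an NFkB-response-element beta-lactamase reporter, 2,000 cells/well. Compound exposure lasted 5 hr at 37 C, 5% CO2. Cell viability was quantified by CellTiter-Glo luminescence.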

[4] = qHTS assay to identify small molecule agonists of the endoplasmic reticulum stress response signaling pathway (AID 1159516; active = well fitted activation curve with a large enough effect in the signal ratio in the repeat runs, not every such curve was filed as active; the % refers to the signal ratio; also: potency is read from the fitted curve at half-maximal effect)
Summary of the method: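 Using a HeLa line with an ESRE-driven beta-lactamase gene, agonist activity was measured by FRET substrate fluorescence (460 and 530 nm emission) after cells were treated with compounds for 5 hr at 37 C and 5% CO2.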

[5] = qHTS assay to identify small molecule agonists of the endoplasmic reticulum stress response signaling pathway - cell viability counter screen (AID 1159517; calls by dose curve;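 also: HeLa cells carrying an ER stress response element beta-lactamase reporter; series mostly up to about 61 µM; % is scaled to controls: 0 for no effect and ±100 for the full control effect; nearly all actives have a fitted effect of over 50% in size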)
Summary of the method: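 After overnight attachment, ESRE-bla HeLa cells were treated with Tox21 library compounds for 5 hr. CellTiter-Glo luminescence, read 30 min post-addition at room temperature, reported viability.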

[6] = qHTS assay to identify small molecule antagonists of the retinoid-related orphan receptor gamma (ROR-gamma) signaling pathway - cell viability counter screen (AID 1159520); also: % is scaled to controls: 0 for no effect and ±100 for the full control effect; nearly all actives have a fitted effect of over 50% in size
Summary of the method: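 Cytotoxicity was read from cellular ATP (CellTiter-Glo luminescence) after 16 hr at 37 C with 1 uM doxycycline induction. The inducer was added 2 hr after compound transfer to Tet-on ROR gamma CHO cells.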

[7] = qHTS assay to identify small molecule agonists of the AP-1 signaling pathway - cell viability counter screen (AID 1159525; calls by dose curve; also: nearly all actives have a fitted effect of over 55% in size)
Summary of the method: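 Intracellular ATP by Cell Titer Glo luminescence (30 min, RT) in the same ME-180 AP-1-bla wells after the 5 h compound exposure at 37 °C. Normalised to tetra n-octyl ammonium bromide and DMSO controls.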

[8] = qHTS assay to identify small molecule agonists of the AP-1 signaling pathway (AID 1159526; calls by dose curve; also: % is scaled to controls: 0 for no effect and ±100 for the full control effect)
[9] = molecular target: Retinoic acid receptor RXR-alpha (Homo sapiens) (UniProt P19793); assay: qHTS assay to identify small molecule agonists of the RXR signaling pathway (AID 1159527; calls by dose curve; also: % is scaled to controls: 0 for no effect and ±100 for the full control effect; nearly all actives have a fitted effect of over 35% in size)
Chain of Retinoic acid receptor RXR-alpha (Homo sapiens) (P19793 whole entry, looked up): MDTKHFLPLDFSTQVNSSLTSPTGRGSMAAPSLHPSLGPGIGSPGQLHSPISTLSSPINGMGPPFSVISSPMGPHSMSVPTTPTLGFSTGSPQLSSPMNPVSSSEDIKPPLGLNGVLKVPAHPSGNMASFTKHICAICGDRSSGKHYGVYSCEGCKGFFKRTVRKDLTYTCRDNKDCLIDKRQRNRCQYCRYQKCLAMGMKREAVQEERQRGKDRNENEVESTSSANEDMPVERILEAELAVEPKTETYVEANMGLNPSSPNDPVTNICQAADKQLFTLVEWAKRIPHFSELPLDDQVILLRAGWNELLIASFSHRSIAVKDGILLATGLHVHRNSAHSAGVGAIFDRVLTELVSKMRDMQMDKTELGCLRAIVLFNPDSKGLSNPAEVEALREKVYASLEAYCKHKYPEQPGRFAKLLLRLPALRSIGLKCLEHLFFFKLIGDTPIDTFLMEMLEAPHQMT
Summary of the method: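 Beta-lactamase reporter assay, agonist format. Engineered HEK 293T line, charcoal-stripped FBS at 2%, overnight (16 hr) exposure, fluorescence at 460 and 530 nm after 405 nm excitation.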

[10] = qHTS assay to identify small molecule agonists of the RXR signaling pathway - cell viability counter screen (AID 1159529)
Summary of the method: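 Same-well viability check after the LiveBLAzer FRET read: CellTiter-Glo added, luminescence measured after 30 min at room temperature. Reporter HEK 293T cells had been treated with compounds for 16 hr following a 5 hr preincubation.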

[11] = qHTS assay to identify small molecule antagonists of the retinoid acid receptor (RAR) signaling pathway - cell viability counter screen (AID 1159551); also: % is scaled to controls: 0 for no effect and ±100 for the full control effect; nearly all actives have a fitted effect of over 35% in size
Summary of the method: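 ATP-based viability, C3RL4 cells, 6 h at 37 C with 1 uM final retinol co-added after compound; luminescence read 30 min post CellTiter-Glo, RT.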

[12] = qHTS assay to identify small molecule antagonists of the retinoic acid receptor (RAR) signaling pathway (AID 1159552)
Summary of the method: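 Readout: luciferase luminescence, 30 min post-reagent at RT. Setup: C3RL4 RARE reporter cells, compounds plus retinol 1 uM final, 6 hr incubation at 37 C and 5% CO2.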

[13] = qHTS assay to identify small molecule agonists of the retinoic acid receptor (RAR) signaling pathway (AID 1159553); also: % is scaled to controls: 0 for no effect and ±100 for the full control effect
Summary of the method: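 Quantitative high-throughput format: the Tox21 10K library was tested on C3RL4 RARE-luciferase cells for 6 hr at 37 C and 5% CO2, with luminescence measured after a 30 min room-temperature reagent step.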

[14] = qHTS assay to identify small molecule antagonists of the estrogen related receptor (ERR) signaling pathway (AID 1224819)
Summary of the method: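 ERR reporter cell line (NTP) plated at 2,000 cells/well, settled 6 h at 37C/5% CO2, then exposed to LOPAC compounds for 18 h at 37C. One-Glo luciferase luminescence read after 30 min at room temperature.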

[15] = qHTS assay to identify small molecule agonists of the estrogen related receptor (ERR) signaling pathway (AID 1224820); also: % is scaled to controls: 0 for no effect and ±100 for the full control effect
Summary of the method: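 Luminescence readout (One-Glo, 30 min RT) from NTP-supplied ERR cell line exposed to compounds for 18 h at 37 C. Cells seeded 2,000 per well and pre-incubated 6 h before pin-tool compound transfer.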

[16] = test system: estrogen-related receptor alpha (ERRalpha) with PGC-1alpha coactivator, human; assay: qHTS assay to identify small molecule antagonists of the estrogen related receptor signaling pathway with the pleiotropic PPARgamma coactivator (PGC) (AID 1224821; calls by dose curve)
Summary of the method: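 PGC/ERR reporter cells; 6 h pre-incubation 37 C/5% CO2; pin-tool compound in DMSO, 18 h 37 C; One-Glo added, 30 min RT; luminescence read. qHTS antagonist mode.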

[17] = qHTS assay to identify small molecule agonists of the estrogen related receptor signaling pathway with the pleiotropic PPARgamma coactivator (PGC) (AID 1224823); also: % is scaled to controls: 0 for no effect and ±100 for the full control effect
Summary of the method: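 Luminescence readout (One-Glo, 30 min RT) from PGC/ERR cell line treated 18 h at 37 C with pin-tool-delivered DMSO compound solutions; cells plated 6 h before dosing. Quantitative HTS format.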

OC[C@H]1O[C@@H](OCCc2ccc(O)cc2)[C@H](O)[C@@H](O)[C@@H]1O
inactive: Potency [1] | Potency [2] | Potency [3] | Potency [4] | Potency [5] | Potency [6] | Potency [7] | Potency [8] | Potency [9] | Potency [10] | Potency [11]

Nc1cccc(S(=O)(=O)c2cccc(N)c2)c1
inactive: Potency [1] | Potency [2] | Potency [3] | Potency [4] | Potency [5] | Potency [6] | Potency [7] | Potency [8] | Potency [9] | Potency [10] | Potency [11]

O=S(=O)(Oc1ccc(Cl)cc1)c1ccccc1
inactive: Potency [1] | Potency [2] | Potency [3] | Potency [4] | Potency [5] | Potency [6] | Potency [7] | Potency [8] | Potency [10] | Potency [11] | Potency [12]

Brc1c2ccccc2c(Br)c2ccccc12
active: Potency [4] 0.882 µM
inactive: activity change, negative = cytotoxicity [1] 13.8% [at 5.95 µM] | viability change, negative = cytotoxic [2] -26.5% [at 6.95 µM] | activity, negative = cytotoxic [3] -0.607% [at 6.95 µM] | activity change, negative = cytotoxicity [5] -1.22% [at 6.95 µM] | activity, negative = cytotoxicity [6] 12% [at 8.39 µM] | viability change, negative = cytotoxic [7] 0.0847% [at 6.97 µM] | activation [8] -11.4% [at 6.97 µM] | activity change, negative = cytotoxicity [10] 0.822% [at 6.97 µM] | activity change, negative = cytotoxicity [11] 11.4% [at 8.39 µM] | activation [13] -1.37% [at 8.36 µM]

CCCCC(CC)COC(=O)CCCCCCCCC(=O)OCC(CC)CCCC (stereo not drawn)
inactive: Potency [1] | Potency [2] | Potency [3] | Potency [4] | Potency [5] | Potency [6] | Potency [7] | Potency [8] | Potency [9] | Potency [10] | Potency [11]

O=C(O)c1nc(Cl)c(Cl)c(Cl)c1Cl
inactive: Potency [1] | Potency [3] | Potency [4] | Potency [5] | Potency [6] | Potency [7] | Potency [8] | Potency [10] | Potency [11] | Potency [12] | Potency [13]

CC(C)(CO)[N+](=O)[O-]
inactive: Potency [1] | Potency [2] | Potency [3] | Potency [4] | Potency [5] | Potency [6] | Potency [7] | Potency [8] | Potency [9] | Potency [10] | Potency [11]

COc1cccc(N(C)C(=S)Oc2ccc3c(c2)CCCC3)n1
inactive: Potency [1] | Potency [2] | Potency [3] | Potency [4] | Potency [5] | Potency [6] | Potency [7] | Potency [8] | Potency [10] | Potency [11] | Potency [12] | Potency [13]

CCO[C@H](Cc1ccc(OCCc2ccc(OS(C)(=O)=O)cc2)cc1)C(=O)O
inactive: Potency [1] | Potency [2] | Potency [3] | Potency [4] | Potency [5] | Potency [6] | Potency [7] | Potency [8] | Potency [10] | Potency [11] | Potency [12] | Potency [13]

O=C(O)CNCC(=O)O
inactive: activity change, negative = cytotoxicity [1] -6.84% [at 5.95 µM] | viability change, negative = cytotoxic [2] -0.385% [at 6.95 µM] | activity, negative = cytotoxic [3] 11.1% [at 6.95 µM] | activation [4] -0.0292% [at 6.95 µM] | activity change, negative = cytotoxicity [5] -2.31% [at 6.95 µM] | activity, negative = cytotoxicity [6] 0.267% [at 8.39 µM] | viability change, negative = cytotoxic [7] 2.06% [at 6.97 µM] | activation [8] -4.84% [at 6.97 µM] | activation [9] 1.94% [at 6.98 µM] | activity change, negative = cytotoxicity [10] 3.65% [at 6.97 µM] | activity change, negative = cytotoxicity [11] -1.04% [at 8.39 µM]

C[N+]1(CC2COC(c3ccccc3)(C3CCCCC3)O2)CCCCC1 (stereo not drawn)
inactive: Potency [1] | Potency [2] | Potency [3] | Potency [4] | Potency [5] | Potency [6] | Potency [7] | Potency [8] | Potency [9] | Potency [11]

O=C(O)c1ccc(-n2nc(-c3ccccc3O)nc2-c2ccccc2O)cc1
inactive: Potency [2] | Potency [3] | Potency [4] | Potency [5] | Potency [6] | Potency [7] | Potency [8] | Potency [10] | Potency [11] | Potency [12]

CCCCCCc1ccc(-c2ccc(C#N)cc2)cc1
inactive: Potency [1] | Potency [2] | Potency [3] | Potency [4] | Potency [5] | Potency [6] | Potency [7] | Potency [8] | Potency [10] | Potency [11] | Potency [12] | Potency [13]

CN1Cc2cc(C(=O)N3CCC(C4CCNCC4)CC3)ccc2NC(CC(=O)O)C1=O (stereo not drawn)
inactive: Potency [1] | Potency [2] | Potency [3] | Potency [4] | Potency [5] | Potency [6] | Potency [7] | Potency [8] | Potency [9] | Potency [10] | Potency [11]

CC(CC=O)c1ccccc1 (stereo not drawn)
inactive: Potency [1] | Potency [2] | Potency [3] | Potency [4] | Potency [5] | Potency [6] | Potency [7] | Potency [8] | Potency [10] | Potency [11] | Potency [12]

O=C1c2ccccc2S(=O)(=O)N1CCCCN1CCN(c2ncccn2)CC1
inactive: Potency [1] | Potency [2] | Potency [3] | Potency [4] | Potency [5] | Potency [6] | Potency [7] | Potency [8] | Potency [10] | Potency [11] | Potency [12] | Potency [13]

CC1=CC[C@H](C(C)C)C=C1
inactive: Potency [1] | Potency [3] | Potency [4] | Potency [5] | Potency [6] | Potency [7] | Potency [8] | Potency [9] | Potency [11]

NCC(=O)CCC(=O)O
inactive: Potency [1] | Potency [2] | Potency [3] | Potency [4] | Potency [5] | Potency [6] | Potency [7] | Potency [8] | Potency [9] | Potency [10] | Potency [11]

CC(C)C[C@H]1C(=O)N2CCC[C@H]2[C@]2(O)O[C@](NC(=O)[C@@H]3C=C4c5cccc6[nH]c(Br)c(c56)C[C@H]4N(C)C3)(C(C)C)C(=O)N12
inactive: Potency [1] | Potency [2] | Potency [3] | Potency [4] | Potency [5] | Potency [6] | Potency [7] | Potency [8] | Potency [10] | Potency [11] | Potency [13] | outcome [15] | outcome [17]
active: Potency [14] 16.8 µM | Potency [16] 16.2 µM
